Experimental findings from PubChem BioAssay (Tox21) are described below.

Assay [1] can be described thus: qHTS assay to identify small molecule agonists of the vitamin D receptor (VDR) signaling pathway - cell viability counter screen (AID 743224). Note: nearly all actives have a fitted effect of over 50% in size. Note: potency is the fitted concentration of half-maximal effect. The gist of the method: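 Here cell health was gauged by luminescent ATP detection (CellTiter-Glo, 30 min RT) in VDR-bla cells that had been incubated with test compounds for 16 h at 37C and 5% CO2.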
In general terms: In qHTS, concentration-response curves come from the screen itself.

Assay [2] can be described thus: qHTS assay to identify small molecule antagonists of the vitamin D receptor (VDR) signaling pathway - cell viability counter screen (AID 743225). Note: nearly all actives have a fitted effect of over 50% in size. Note: potency is the fitted concentration of half-maximal effect. The gist of the method: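 Same-well multiplex: following 16 h treatment of HEK 293T cells carrying a UAS-driven beta-lactamase reporter with compound and agonist (3 nM final), and a 2 h FRET substrate step, CellTiter-Glo was added and luminescence read after 30 min.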

Assay [3] in a line: qHTS assay to identify small molecule agonists of the NFkB signaling pathway - cell viability counter screen (AID 1159515; calls by dose curve; note: nearly all actives have a fitted effect of over 55% in size; note: potency is the fitted concentration of half-maximal effect). Summed up: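 5 hr compound treatment of NFkB-bla ME-180 cells (2,000/well, seeded overnight beforehand), followed by reporter substrate for 1.5 hr. CellTiter-Glo added afterward; luminescence after 30 min RT.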
Assay [4] can be described thus: qHTS assay to identify small molecule agonists of the endoplasmic reticulum stress response signaling pathway - cell viability counter screen (AID 1159517; calls by dose curve; note: nearly all actives have a fitted effect of over 50% in size; note: potency is the fitted concentration of half-maximal effect). Summed up:
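CellTiter-Glo was added to wells already read for beta-lactamase FRET, and luminescence was recorded 30 min later. Cells: ESRE-bla HeLa, 1,500 per well, compound exposure 5 hr at 37 C.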

Assay [5] concerns the target Nuclear receptor ROR-gamma (Homo sapiens) (UniProt P51449). The assay can be described thus: qHTS assay to identify small molecule antagonists of the retinoid-related orphan receptor gamma (ROR-gamma) signaling pathway (AID 1159521; note: nearly all actives have a fitted effect of over 50% in size; note: potency is the fitted concentration of half-maximal effect). The gist of the method:
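Inducible-expression reporter assay: doxycycline (1 uM final) switched on RORγ in CHO cells bearing a ROR response element-luciferase construct, with test compounds present from 2 h beforehand. Decreased luminescence after 16 h defined antagonist activity.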

A short description of assay [6]: qHTS assay to identify small molecule agonists of the AP-1 signaling pathway - cell viability counter screen (AID 1159525; calls by dose curve; note: nearly all actives have a fitted effect of over 55% in size; note: potency is the fitted concentration of half-maximal effect). Summed up: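 ME-180 AP-1-bla, 2500 cells/well, Opti-MEM + 0.5% dialyzed FBS; overnight 37 °C; cpd 15-pt titration, 5 h 37 °C; CellTiter-Glo 30 min RT; luminescence read; normalised to TOAB and DMSO controls.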
A short description of assay [7]: qHTS assay to identify small molecule agonists of the AP-1 signaling pathway (AID 1159526; calls by dose curve).
Assay [8] addresses Retinoic acid receptor RXR-alpha (Homo sapiens) (UniProt P19793). The assay is described as follows: qHTS assay to identify small molecule agonists of the RXR signaling pathway (AID 1159527; calls by dose curve; note: nearly all actives have a fitted effect of over 35% in size). The gist of the method:
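Compounds in DMSO were added to RXR-alpha-UAS-bla HEK 293T cells kept in 2% charcoal-stripped serum, and incubated 16 hr at 37 C with 5% CO2. Reporter signal came from a 2 hr B/G FRET substrate step.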

Assay [9] can be described thus: qHTS assay to identify small molecule agonists of the RXR signaling pathway - cell viability counter screen (AID 1159529). Note: nearly all actives have a fitted effect of over 50% in size. Note: potency is the fitted concentration of half-maximal effect. The gist of the method: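 Counter screen: CellTiter-Glo luminescence. Cells: RXR-alpha-UAS-bla HEK 293T. Medium: 2% charcoal-stripped FBS. Treatment: 16 h, 37 C. Reagent incubation: 30 min, RT.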
Assay [10] can be described thus: qHTS assay to identify small molecule antagonists of the retinoid acid receptor (RAR) signaling pathway - cell viability counter screen (AID 1159551). Note: nearly all actives have a fitted effect of over 35% in size. Note: potency is the fitted concentration of half-maximal effect. The gist of the method: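 Seed C3RL4 cells; next day add compound, then retinol to 1 uM final; incubate 6 h at 37 C; add CellTiter-Glo; read luminescence after 30 min at RT.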
Assay [11] is described as follows: qHTS assay to identify small molecule antagonists of the retinoic acid receptor (RAR) signaling pathway (AID 1159552; note: nearly all actives have a fitted effect of over 50% in size; note: potency is the fitted concentration of half-maximal effect). The gist of the method: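 Antagonism of retinol-induced RARE reporter activity was measured in C3RL4 cells. Exposure to compounds and 1 uM final retinol lasted 6 hr at 37 C, with luminescence as endpoint.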
A short description of assay [12]: qHTS assay to identify small molecule agonists of the retinoic acid receptor (RAR) signaling pathway (AID 1159553). Note: potency is the fitted concentration of half-maximal effect. Summed up:
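Activation of retinol signaling was monitored via a RARE luciferase reporter in C3RL4 cells. After 6 hr compound treatment at 37 C, detection reagent was added for 30 min at room temperature before luminescence reading.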

A short description of assay [13]: qHTS assay to identify small molecule antagonists of the estrogen related receptor (ERR) signaling pathway from Tox21 library - cell viability counter screen (AID 1224834). Note: nearly all actives have a fitted effect of over 30% in size. Note: potency is the fitted concentration of half-maximal effect. The gist of the method: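 CellTiter-Fluor fluorescence measured; ERR cells; 17.5 h compound incubation at 37 C; 30 min reagent step.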
Assay [14] can be described thus: qHTS assay to identify small molecule antagonists of the retinoid-related orphan receptor gamma (ROR-gamma) signaling pathway - cell viability counter screen (AID 1159520). Note: nearly all actives have a fitted effect of over 50% in size. Note: potency is the fitted concentration of half-maximal effect. The gist of the method:
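Tet-on ROR gamma CHO cells (1,000/well) were plated 4 hr, given compounds in DMSO for 2 hr at 37 C, then induced with 1 uM final doxycycline for 16 hr. Viability was read as ATP by CellTiter-Glo luminescence after 30 min.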

Assay [15] addresses Luciferin 4-monooxygenase (Photinus pyralis) (UniProt P08659). The assay can be described thus: qHTS assay to identify small molecule inhibitors of firefly luciferase (AID 1224835). Note: nearly all actives have a fitted effect of over 25% in size. Note: potency is the fitted concentration of half-maximal effect. Summed up: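 Quantitative HTS format; KM concentrations of both substrates. Purified P. pyralis FLuc activity quantified from luminescence images.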
Assay [16] is described as follows: qHTS assay to identify small molecule antagonists of the estrogen related receptor (ERR) signaling pathway (AID 1224819). The gist of the method: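 qHTS in ERR cells, 2,000/well, 1536 format. Cpd (DMSO) added after 6 h settle, 18 h 37 C. One-Glo luminescence, 30 min RT.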
A short description of assay [17]: qHTS assay to identify small molecule agonists of the estrogen related receptor (ERR) signaling pathway (AID 1224820). The gist of the method: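 Cells: ERR line from NTP, 2,000/well. Pre-incubation 6 h, 37 C/5% CO2. Compound (DMSO) pin transfer, 18 h 37 C. One-Glo, 30 min RT, luminescence.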
The nature of assay [18]: qHTS assay to identify small molecule agonists of the estrogen related receptor signaling pathway with the pleiotropic PPARgamma coactivator (PGC) (AID 1224823). Summed up:
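Steps: plate PGC/ERR cells at 2,000 cells/well; incubate 6 h, 37 C/5% CO2; pin-transfer compounds (DMSO); incubate 18 h, 37 C; add One-Glo; 30 min RT; read luminescence.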

Records with an inconclusive call do not appear. More than one record can exist for a structure, and the calls need not agree. Activity calls are given as the source filed them. Unless noted, calls come from the whole dose curve; as a rule, active = well fitted curve in the direction sought with a large enough effect in the repeat runs; inconclusive = weak or mixed curves; inactive = no such curve, though single readings can be large; an effect the other way counts as inactive or inconclusive.

Chain of Luciferin 4-monooxygenase (Photinus pyralis) (P08659 whole entry, looked up): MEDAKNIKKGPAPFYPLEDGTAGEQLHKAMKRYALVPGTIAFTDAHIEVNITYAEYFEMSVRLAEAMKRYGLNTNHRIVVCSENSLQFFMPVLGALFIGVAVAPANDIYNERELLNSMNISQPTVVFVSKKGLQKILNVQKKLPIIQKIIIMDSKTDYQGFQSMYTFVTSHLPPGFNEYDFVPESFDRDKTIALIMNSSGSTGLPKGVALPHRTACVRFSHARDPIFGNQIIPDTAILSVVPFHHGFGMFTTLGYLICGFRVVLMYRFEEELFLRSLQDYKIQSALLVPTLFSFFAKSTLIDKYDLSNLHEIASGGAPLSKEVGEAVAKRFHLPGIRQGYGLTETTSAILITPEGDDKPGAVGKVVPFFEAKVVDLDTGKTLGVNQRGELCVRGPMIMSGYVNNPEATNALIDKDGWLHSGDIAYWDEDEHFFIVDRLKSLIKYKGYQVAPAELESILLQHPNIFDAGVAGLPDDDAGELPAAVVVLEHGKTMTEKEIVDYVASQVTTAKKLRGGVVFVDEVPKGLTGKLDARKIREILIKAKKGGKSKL
Chain of Retinoic acid receptor RXR-alpha (Homo sapiens) (P19793 whole entry, looked up): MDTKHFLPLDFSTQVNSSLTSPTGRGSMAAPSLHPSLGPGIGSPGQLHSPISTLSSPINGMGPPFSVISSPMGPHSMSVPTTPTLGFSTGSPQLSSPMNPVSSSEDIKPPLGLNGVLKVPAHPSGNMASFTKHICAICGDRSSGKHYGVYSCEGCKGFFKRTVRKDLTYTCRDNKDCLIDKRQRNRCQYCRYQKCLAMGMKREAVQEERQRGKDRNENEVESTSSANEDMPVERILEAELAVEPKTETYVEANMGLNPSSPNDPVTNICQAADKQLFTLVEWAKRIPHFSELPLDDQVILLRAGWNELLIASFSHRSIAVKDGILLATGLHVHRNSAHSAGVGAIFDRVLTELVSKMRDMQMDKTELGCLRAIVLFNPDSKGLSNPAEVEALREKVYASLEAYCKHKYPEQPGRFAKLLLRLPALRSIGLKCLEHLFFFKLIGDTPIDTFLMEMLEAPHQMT

Take `CN(C)[C@@H]1C(=O)C(C(N)=O)=C(O)[C@@]2(O)C(=O)C3=C(O)c4c(O)cccc4C[C@H]3C[C@@H]12`: the Potency result in assay [1], in [2], in [3], in [4], in assay [6] and in [7] was “inactive” each time. The Potency entry in assay [8], in [9], in [10], in assay [11], in assay [12] and in assay [13] was “inactive” each time. Moreover, the Potency in assay [5] is 13.3 µM (active).
Regarding `OC1(c2ccc(Cl)c(C(F)(F)F)c2)CCN(CCCC(c2ccc(F)cc2)c2ccc(F)cc2)CC1`, the Potency was 13.3 µM (active) in assay [1]; 10.7 µM (active) in assay [2]; 12 µM (active) in [3]; 8.49 µM (active) in assay [4]; 9.44 µM (active) in assay [14]; 9.52 µM (active) in assay [6]. In addition, the Potency in [9] was 6.74 µM (active); in [11] it was 26.6 µM (active); in assay [13], 21.1 µM (active). For the same molecule, the Potency entry in [15] was “inactive”.
For the molecule `OCCN(CCO)c1nc(N2CCCCC2)c2nc(N(CCO)CCO)nc(N3CCCCC3)c2n1`, the Potency result in assay [3], in assay [14], in assay [5], in [6], in assay [9] and in assay [11] was “inactive” each time. Moreover, the Potency entry in [12] and in assay [15] was “inactive” in each case. Also, the Potency in [16] is 11.9 µM (active). For the same molecule, the outcome in assay [17] and in assay [18] was inactive.
Take `CC[C@@]1(O)C(=O)OCc2c1cc1n(c2=O)Cc2c-1nc1ccccc1c2/C=N/OC(C)(C)C`: the Potency entry in assay [3], in assay [6] and in assay [15] was “inactive” in each case. The Potency in assay [14] was 0.944 µM (active); in [5] it was 15 µM (active); in assay [9] it was 0.848 µM (active); in assay [11] it was 0.119 µM (active).
Take `CCOC(=O)O[C@H](C)OC(=O)c1ccc2c(c1)cc(C(=O)NC1CCN(C(C)C)CC1)n2Cc1cc(-c2ccc(Cl)s2)on1`: the Potency in assay [1] was 14.5 µM (active); in [3], 45.8 µM (active); in [14] it was 11.4 µM (active); in assay [5], 4.54 µM (active); in assay [6] it was 16.2 µM (active); in assay [9] it was 6.46 µM (active). Further, the results for the Potency in assay [10], in assay [11] and in assay [13] were 28.6 µM (active), 12.8 µM (active) and 28.6 µM (active), respectively. Besides, in assay [15], the Potency result was “inactive”.
As for `O=C1C=CC(=O)N1`, the Potency in [1] was 12.6 µM (active); in assay [2] it was 35.6 µM (active); in assay [14], 12.5 µM (active); in [5], 5.59 µM (active); in assay [9], 22.5 µM (active); in assay [11], 8.86 µM (active). The Potency in assay [13] was 49.8 µM (active); in assay [15], 32.6 µM (active). The Potency entry in assay [3] was “inactive”.
For the molecule `COc1ccc(-c2ccc3cc(C(=O)O)ccc3c2)cc1C12CC3CC(CC(C3)C1)C2`, the Potency result in assay [2], in assay [6], in assay [7], in assay [8], in [10] and in assay [11] was “inactive” throughout. Also, in assay [15], the Potency entry was “inactive”. Further, the Potency in [3] was 21.3 µM (active); in assay [14], 29.8 µM (active); in assay [12], 29.8 nM (active).
As to `Cc1cc(CCN2CCN(c3nsc4ccccc34)CC2)cc2c1NC(=O)CC2(C)C`, the Potency in assay [1] was 17.4 µM (active); in [2], 19.5 µM (active); in assay [3], 54.9 µM (active); in [14], 61.1 µM (active); in assay [5], 9.69 µM (active); in [6], 54.9 µM (active). Further, the Potency in [9] is 11 µM (active); in assay [11] it was 30.6 µM (active); in assay [13] it was 30.6 µM (active). The Potency result in assay [15] was “inactive”.
Take `C[C@H](CCC(=O)O)[C@H]1CC[C@H]2[C@@H]3CC[C@@H]4C[C@H](O)CC[C@]4(C)[C@H]3CC[C@]12C`: the Potency was 24.5 µM (active) in assay [1]; 49 µM (active) in [3]; 60.9 µM (active) and inactive in assay [14]; 48.8 µM (active) in [6]; 38.7 µM (active) in assay [9]. The Potency entry in [2], in assay [5], in assay [13] and in assay [15] was “inactive” in each case.
Consider `O=[N+]([O-])c1cc(Cl)c(Cl)c(Cl)c1Cl`, for which the Potency result in [1], in assay [2], in [3], in assay [14], in assay [5] and in [6] was “inactive” throughout. Besides, the Potency result in assay [9], in assay [10], in assay [12] and in [15] was “inactive” throughout.
As for `CN(C)C(=O)C1(N2CCCCC2)CCN(CC[C@@]2(c3ccc(Cl)c(Cl)c3)CN(C(=O)c3ccccc3)CCO2)CC1`, the Potency in [2] was 22.9 µM (active); in [3], 51.3 µM (active); in assay [14], 50.9 µM (active); in assay [5], 32.1 µM (active); in [9] it was 16.2 µM (active); in assay [11], 28.6 µM (active). Also, the Potency in [13] was 50.9 µM (active). The Potency result in assay [15] was “inactive”.
Consider `CC(C)c1ccc2c(c1)CC[C@H]1[C@](C)(CN)CCC[C@]21C`, for which the Potency was 17.4 µM (active) in assay [1]; 43.6 µM (active) in assay [2]; 19.5 µM (active) in assay [3]; 30.6 µM (active) in assay [14]; 30.6 µM (active) in [5]; 54.9 µM (active) in [6]. Further, the Potency in assay [9] is 21.9 µM (active).
Consider `C=CC(=O)OCCn1c(=O)n(CCOC(=O)C=C)c(=O)n(CCOC(=O)C=C)c1=O`, for which the Potency is 43.6 µM (active) in assay [2], 12.2 µM (active) in assay [5], 24.5 µM (active) in assay [9] and 17.2 µM (active) in assay [13]. The Potency result in assay [3], in assay [14], in assay [6] and in [15] was “inactive” in each case.
For `On1ccccc1=S`, the Potency in [1] was 0.61 µM (active); in [3], 0.385 µM (active); in assay [14] it was 5.39 µM (active); in assay [5], 0.303 µM (active); in assay [6], 21.7 µM (active); in assay [9], 2.43 µM (active). In [13], the Potency is 1.71 µM (active). Also, the Potency entry in assay [2] is “inactive”.
